Measurements: the supplement of paper PMC10849652
About 7,900 targets were measured; listed, in parts, are those with a hit and a random draw of the rest. About 0.6% of all pairs of compound and target were hits. Values without a mark were called inactive.

Key:
Experiment in all cases: log2 fold change, soluble protein after heating vs DMSO (PISA); higher = thermal stabilisation; K562 cells, 10 uM, 30 min; active = over 0.2 and 3.5 SD of the protein, either way, in both replicates (recomputed)
[1] = compound: Cc1ccc(NC(=O)c2ccc(CN3CC[C@H](N(C)C)C3)c(C(F)(F)F)c2)cc1Nc1nccc(-c2cncnc2)n1 [bafetinib]
How it was run: (§1)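 K562 cells at 2×10^6 cells/mL were given 10 μM compound for 30 min. Aliquots then went through 3 min of heating across 48°C-58°C, were pooled, and were extracted in PBS with 0.5% NP-40 at 4°C, and the supernatant after 21,000xg for 90 min was quantified by TMTpro 16plex LC-MS/MS with channel sums equalised. Thermal stability relative to control samples, from duplicates, is given as log2 fold change.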

[2] = compound: Cc1cccc(CC(=O)N2CCc3c2ccc(-c2cn(C)c4ncnc(N)c24)c3F)n1
How it was run: as §1

[3] = compound: Cc1cn(-c2cc(NC(=O)c3ccc(C)c(Nc4nccc(-c5cccnc5)n4)c3)cc(C(F)(F)F)c2)cn1 [nilotinib]
How it was run: as §1

[4] = compound: Cc1nc(Nc2n[nH]c3c2CN(C(=O)N[C@H](CN(C)C)c2ccccc2)C3(C)C)c2sccc2n1
How it was run: as §1

[5] = compound: Cc1nc(Nc2ncc(C(=O)Nc3c(C)cccc3Cl)s2)cc(N2CCN(CCO)CC2)n1 [dasatinib]
How it was run: as §1

[6] = compound: Cc1ncc(-c2ccnc(Nc3ccc(S(C)(=O)=O)cc3)n2)n1C(C)C
How it was run: as §1

[7] = compound: Cn1cc(-c2ccc3c(c2)CCN3C(=O)Cc2cccc(C(F)(F)F)c2)c2c(N)ncnc21
How it was run: as §1

[8] = compound: Cn1cc(-c2ccc3nnc(C(F)(F)c4ccc5ncccc5c4)n3n2)cn1
How it was run: as §1

[9] = compound: Cn1cncc1[C@@](N)(c1ccc(Cl)cc1)c1ccc2c(c1)c(-c1cccc(Cl)c1)cc(=O)n2C [tipifarnib]
How it was run: as §1

[10] = compound: FC(F)(F)c1ccc(/C=C/c2nc(COc3ccc(CCCCn4ccnn4)cc3)co2)cc1 [mubritinib]
How it was run: as §1

[11] = compound: NC(=O)Nc1cc(-c2cccc(F)c2)sc1C(=O)N[C@H]1CCCNC1
How it was run: as §1

[12] = compound: NC(=O)c1cnc(N[C@@H]2CCCC[C@@H]2N)nc1Nc1cccc(-n2nccn2)c1
How it was run: as §1

[13] = compound: NC1(c2ccc(-c3nc4ccn5c(=O)[nH]nc5c4cc3-c3ccccc3)cc2)CCC1
How it was run: as §1

[14] = compound: NCC(=O)Nc1ccc(-n2nc(C(F)(F)F)cc2-c2ccc3c(ccc4ccccc43)c2)cc1
How it was run: as §1

[15] = compound: Nc1ccccc1NC(=O)c1ccc(CNC(=O)OCc2cccnc2)cc1 [entinostat]
How it was run: as §1

[16] = compound: O=C(CCCCCCC(=O)Nc1ccccc1)NO [vorinostat]
How it was run: as §1

[17] = compound: O=C(CCCCCCNC(=O)c1cnc(N(c2ccccc2)c2ccccc2Cl)nc1)NO [citarinostat]
How it was run: as §1

[18] = compound: O=C(O)c1ccc2c(c1)nc(Nc1cccc(Cl)c1)c1ccncc12 [silmitasertib]
How it was run: as §1

[19] = compound: O=C1NC(=O)C(c2cnc3ccccn23)=C1c1cn2c3c(cc(F)cc13)CN(C(=O)N1CCCCC1)CC2
How it was run: as §1

[20] = compound: c1cc(OCCN2CCCCC2)cc(-c2n[nH]c3ccc(-c4nnc[nH]4)cc23)c1
How it was run: as §1

Chain of UniProt O76094 (O76094 whole entry, looked up): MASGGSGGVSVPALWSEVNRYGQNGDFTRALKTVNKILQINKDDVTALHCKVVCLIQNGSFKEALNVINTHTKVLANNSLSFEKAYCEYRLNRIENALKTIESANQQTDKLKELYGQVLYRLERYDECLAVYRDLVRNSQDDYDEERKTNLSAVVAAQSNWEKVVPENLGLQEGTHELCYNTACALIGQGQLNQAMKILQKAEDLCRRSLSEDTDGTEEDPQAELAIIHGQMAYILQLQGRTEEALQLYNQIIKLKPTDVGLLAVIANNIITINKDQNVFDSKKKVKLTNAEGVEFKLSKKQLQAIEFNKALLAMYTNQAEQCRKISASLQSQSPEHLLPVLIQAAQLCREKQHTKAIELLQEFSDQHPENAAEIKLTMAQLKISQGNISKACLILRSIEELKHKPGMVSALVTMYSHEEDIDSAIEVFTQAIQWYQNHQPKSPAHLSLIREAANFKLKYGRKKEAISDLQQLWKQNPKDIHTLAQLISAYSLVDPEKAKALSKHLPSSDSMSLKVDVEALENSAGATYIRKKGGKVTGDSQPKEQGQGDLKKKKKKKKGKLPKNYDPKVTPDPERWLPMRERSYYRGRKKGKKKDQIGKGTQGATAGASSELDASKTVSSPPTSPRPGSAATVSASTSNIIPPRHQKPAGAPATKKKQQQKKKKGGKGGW
Chain of UniProt Q9P016 (Q9P016 whole entry, looked up): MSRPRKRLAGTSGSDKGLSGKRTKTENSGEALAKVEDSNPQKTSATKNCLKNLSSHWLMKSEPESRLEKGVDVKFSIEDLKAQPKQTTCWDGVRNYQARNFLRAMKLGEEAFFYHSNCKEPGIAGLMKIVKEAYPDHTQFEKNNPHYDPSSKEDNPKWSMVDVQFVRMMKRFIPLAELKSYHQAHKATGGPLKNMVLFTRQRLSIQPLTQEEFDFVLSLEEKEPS
Chain of UniProt Q9H4L7 (Q9H4L7 whole entry, looked up): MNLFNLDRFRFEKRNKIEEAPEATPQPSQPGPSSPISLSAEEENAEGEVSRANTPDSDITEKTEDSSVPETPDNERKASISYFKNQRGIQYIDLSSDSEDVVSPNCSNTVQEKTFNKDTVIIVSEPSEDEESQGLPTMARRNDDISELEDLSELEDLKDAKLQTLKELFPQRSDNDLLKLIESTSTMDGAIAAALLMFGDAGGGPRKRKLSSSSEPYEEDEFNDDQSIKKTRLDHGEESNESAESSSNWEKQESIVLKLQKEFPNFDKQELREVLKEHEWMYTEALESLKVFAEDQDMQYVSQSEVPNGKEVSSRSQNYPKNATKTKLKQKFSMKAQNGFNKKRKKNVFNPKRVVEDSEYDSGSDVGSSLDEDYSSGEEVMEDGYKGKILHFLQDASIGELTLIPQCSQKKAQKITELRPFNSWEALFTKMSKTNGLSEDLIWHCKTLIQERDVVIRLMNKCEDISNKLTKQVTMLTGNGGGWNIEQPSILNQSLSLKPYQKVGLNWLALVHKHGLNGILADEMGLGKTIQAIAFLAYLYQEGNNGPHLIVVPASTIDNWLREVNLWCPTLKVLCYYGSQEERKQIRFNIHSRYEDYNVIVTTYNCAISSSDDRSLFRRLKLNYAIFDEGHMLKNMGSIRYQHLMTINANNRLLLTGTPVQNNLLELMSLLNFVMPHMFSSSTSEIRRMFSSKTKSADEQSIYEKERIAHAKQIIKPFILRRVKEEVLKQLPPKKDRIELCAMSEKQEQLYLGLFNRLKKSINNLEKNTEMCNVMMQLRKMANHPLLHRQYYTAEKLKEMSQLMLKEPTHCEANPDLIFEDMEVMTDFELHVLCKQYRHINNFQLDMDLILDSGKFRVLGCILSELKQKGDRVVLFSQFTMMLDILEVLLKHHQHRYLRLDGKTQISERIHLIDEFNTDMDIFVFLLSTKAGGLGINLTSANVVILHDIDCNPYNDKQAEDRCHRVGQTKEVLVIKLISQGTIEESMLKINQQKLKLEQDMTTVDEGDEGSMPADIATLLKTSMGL
Chain of UniProt Q9H5Q4 (Q9H5Q4 whole entry, looked up): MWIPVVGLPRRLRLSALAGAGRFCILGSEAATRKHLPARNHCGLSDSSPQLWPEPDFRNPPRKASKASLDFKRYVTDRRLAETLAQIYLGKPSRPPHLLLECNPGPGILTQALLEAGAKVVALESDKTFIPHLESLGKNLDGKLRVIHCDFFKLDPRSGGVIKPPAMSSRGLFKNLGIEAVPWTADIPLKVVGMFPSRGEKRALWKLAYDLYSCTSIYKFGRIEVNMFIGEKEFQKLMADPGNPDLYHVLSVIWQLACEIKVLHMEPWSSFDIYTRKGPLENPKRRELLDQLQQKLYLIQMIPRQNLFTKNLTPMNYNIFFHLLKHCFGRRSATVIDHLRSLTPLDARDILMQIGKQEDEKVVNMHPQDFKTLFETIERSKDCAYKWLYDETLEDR
Chain of UniProt Q9NXE4 (Q9NXE4 whole entry, looked up): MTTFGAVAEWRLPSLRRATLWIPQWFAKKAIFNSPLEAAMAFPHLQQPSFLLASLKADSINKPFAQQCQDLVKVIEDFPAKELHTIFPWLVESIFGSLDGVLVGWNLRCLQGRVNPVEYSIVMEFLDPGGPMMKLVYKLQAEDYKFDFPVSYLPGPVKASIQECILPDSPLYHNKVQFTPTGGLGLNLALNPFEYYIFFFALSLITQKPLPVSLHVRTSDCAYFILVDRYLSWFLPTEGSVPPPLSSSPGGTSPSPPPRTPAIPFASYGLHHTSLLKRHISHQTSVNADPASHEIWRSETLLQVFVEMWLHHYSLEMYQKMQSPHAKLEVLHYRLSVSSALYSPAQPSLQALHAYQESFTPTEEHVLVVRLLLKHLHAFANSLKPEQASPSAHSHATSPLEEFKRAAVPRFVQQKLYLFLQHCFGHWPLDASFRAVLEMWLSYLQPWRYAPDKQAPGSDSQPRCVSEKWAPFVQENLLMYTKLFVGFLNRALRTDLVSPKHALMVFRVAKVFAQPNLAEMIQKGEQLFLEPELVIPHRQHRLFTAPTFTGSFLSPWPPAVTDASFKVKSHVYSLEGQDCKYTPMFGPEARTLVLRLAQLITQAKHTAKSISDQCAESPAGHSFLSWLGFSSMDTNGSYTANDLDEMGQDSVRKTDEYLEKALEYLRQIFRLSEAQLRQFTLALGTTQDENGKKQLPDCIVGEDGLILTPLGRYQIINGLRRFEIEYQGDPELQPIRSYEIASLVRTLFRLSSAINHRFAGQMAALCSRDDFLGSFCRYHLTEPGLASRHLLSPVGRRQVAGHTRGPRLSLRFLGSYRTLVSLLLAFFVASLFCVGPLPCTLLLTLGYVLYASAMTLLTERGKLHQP
Chain of UniProt Q16629 (Q16629 whole entry, looked up): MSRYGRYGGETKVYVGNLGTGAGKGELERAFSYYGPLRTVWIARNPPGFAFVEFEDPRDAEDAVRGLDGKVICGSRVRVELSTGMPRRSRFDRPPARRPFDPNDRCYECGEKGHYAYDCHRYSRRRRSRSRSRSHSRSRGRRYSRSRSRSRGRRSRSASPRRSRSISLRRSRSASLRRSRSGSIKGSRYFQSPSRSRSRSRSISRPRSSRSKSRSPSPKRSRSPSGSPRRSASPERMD
Chain of UniProt Q15005 (Q15005 whole entry, looked up): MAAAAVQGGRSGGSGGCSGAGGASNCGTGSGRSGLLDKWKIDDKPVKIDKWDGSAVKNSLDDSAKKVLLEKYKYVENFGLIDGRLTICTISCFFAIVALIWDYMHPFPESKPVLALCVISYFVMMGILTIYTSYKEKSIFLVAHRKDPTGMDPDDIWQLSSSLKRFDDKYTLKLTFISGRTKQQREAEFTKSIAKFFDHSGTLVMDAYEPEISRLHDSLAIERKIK
Chain of UniProt O14776 (O14776 whole entry, looked up): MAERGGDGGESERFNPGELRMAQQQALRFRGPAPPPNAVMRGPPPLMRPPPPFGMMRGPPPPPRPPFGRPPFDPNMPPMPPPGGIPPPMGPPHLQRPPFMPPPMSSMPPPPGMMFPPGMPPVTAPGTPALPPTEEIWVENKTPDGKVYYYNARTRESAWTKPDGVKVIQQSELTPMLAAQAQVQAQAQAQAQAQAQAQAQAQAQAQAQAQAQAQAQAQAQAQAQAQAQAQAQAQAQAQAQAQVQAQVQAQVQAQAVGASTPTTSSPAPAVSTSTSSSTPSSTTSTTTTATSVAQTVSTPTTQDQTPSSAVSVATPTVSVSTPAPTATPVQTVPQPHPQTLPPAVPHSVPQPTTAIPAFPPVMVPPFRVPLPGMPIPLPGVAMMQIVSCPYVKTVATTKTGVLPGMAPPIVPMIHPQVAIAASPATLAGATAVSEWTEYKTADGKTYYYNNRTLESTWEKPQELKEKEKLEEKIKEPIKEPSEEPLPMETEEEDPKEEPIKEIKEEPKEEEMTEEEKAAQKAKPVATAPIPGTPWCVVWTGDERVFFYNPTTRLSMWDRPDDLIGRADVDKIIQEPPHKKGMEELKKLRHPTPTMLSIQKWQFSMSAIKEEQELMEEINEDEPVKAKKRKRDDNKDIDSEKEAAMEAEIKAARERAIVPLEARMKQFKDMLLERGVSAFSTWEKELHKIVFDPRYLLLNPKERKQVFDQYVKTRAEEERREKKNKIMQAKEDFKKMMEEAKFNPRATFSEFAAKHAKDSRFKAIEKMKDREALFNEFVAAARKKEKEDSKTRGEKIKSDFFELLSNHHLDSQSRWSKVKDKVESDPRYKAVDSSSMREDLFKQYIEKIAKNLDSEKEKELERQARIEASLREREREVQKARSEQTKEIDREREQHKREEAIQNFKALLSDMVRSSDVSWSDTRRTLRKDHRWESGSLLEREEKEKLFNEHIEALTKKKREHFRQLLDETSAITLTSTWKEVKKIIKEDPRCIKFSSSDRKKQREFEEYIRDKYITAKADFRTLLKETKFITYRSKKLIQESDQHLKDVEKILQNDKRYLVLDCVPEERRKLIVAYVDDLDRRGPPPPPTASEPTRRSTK

Target | log2 fold change [1] | log2 fold change [2] | log2 fold change [3] | log2 fold change [4] | log2 fold change [5] | log2 fold change [6] | log2 fold change [7] | log2 fold change [8] | log2 fold change [9] | log2 fold change [10] | log2 fold change [11] | log2 fold change [12] | log2 fold change [13] | log2 fold change [14] | log2 fold change [15] | log2 fold change [16] | log2 fold change [17] | log2 fold change [18] | log2 fold change [19] | log2 fold change [20]
SMPD4 isoform 4 (UniProt Q9NXE4) | -0.031 | 0.122 | -0.1 | -0.076 | -0.037 | 0.025 | 0.098 | 0.04 | -0.016 | 0.148 | -0.008 | -0.075 | -0.141 | -0.059 | 0.033 | 0.084 | -0.039 | 0.085 | 0.012 | 0.268
THYN1 (UniProt Q9P016) | 0.009 | -0.028 | -0.021 | 0.044 | -0.097 | -0.009 | -0.015 | 0.013 | -0.036 | 0.031 | 0 | -0.011 | -0.048 | -0.103 | -0.004 | 0.011 | 0.008 | -0.011 | -0.022 | -0.034
TCERG1 (UniProt O14776) | 0.03 | 0.077 | -0.093 | -0.24 | -0.26 | 0.02 | 0.088 | 0.07 | -0.097 | 0.183 | -0.026 | -0.075 | -0.123 | -0.112 | 0.159 | 0.129 | 0.129 | 0.022 | -0.153 | 0
SRSF7 (UniProt Q16629) | 0.073 | -0.055 | 0.156 | -0.642 (active) | 0.171 | 0.044 | -0.177 | -0.126 | 0.181 | -0.128 | 0 | 0.13 | 0.525 | 0.027 | -0.079 | 0 | -0.132 | -0.144 | 0.357 | -0.33
TFB2M (UniProt Q9H5Q4) | -0.046 | 0.008 | -0.043 | -0.024 | -0.099 | 0.009 | 0.012 | -0.004 | -0.132 | -0.039 | -0.029 | -0.066 | -0.187 | -0.066 | 0.054 | 0.027 | 0.01 | 0.046 | -0.024 | 0.003
SMARCAD1 isoform 2 (UniProt Q9H4L7) | 0.067 | 0.014 | 0.049 | -0.056 | -0.131 | -0.049 | 0.088 | 0.034 | -0.144 | 0.241 | -0.109 | -0.043 | -0.187 | -0.072 | 0.057 | 0.045 | 0.037 | 0.03 | -0.187 | 0.088
SRP72 (UniProt O76094) | 0.05 | 0.048 | -0.117 | -0.03 | -0.186 | 0.108 | -0.052 | -0.052 | -0.148 | -0.036 | -0.088 | -0.054 | -0.082 | -0.128 | 0.069 | 0.103 | 0.095 | 0.042 | 0.105 | -0.129
SPCS2 (UniProt Q15005) | -0.057 | 0.003 | 0.014 | -0.034 | 0 | 0 | 0.053 | 0.025 | -0.035 | 0.037 | 0 | -0.002 | -0.072 | 0.143 | 0.016 | 0.024 | 0.224 | -0.001 | -0.021 | 0.23
